Screening results (PubChem)
Compounds with a hit are over-represented: about 3.9% of the library has one in this group of screens.
TRAIL sens C8 = caspase-8 TRAIL sensitization | NB7+C8 cells + TRAIL, ATPlite viability luminescence | inhibition (viability loss, TRAIL sensitization), % at 10 µM | 360,000 compounds, 1% hits | AID 624354;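 active = compounds causing at least 50% loss of cell viability in the single-dose screen, relative to plate controls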
HSP90 refold inh = blocks HSP90-mediated luciferase refolding in reticulocyte lysate; Rabbit reticulocyte lysate, luciferase refolding luminescence, 3 h; inhibition, % at 5.6 µM; 290,000 compounds, 0.91% hits;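 active = inhibition above the screen-wide mean plus 3 SD, computed separately per campaign, cut at about 16% in these data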;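 note: inhibitors lower the luminescence because luciferase stays unfolded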
TROY NFkB inh = TROY signaling inhibition; Q293 LMP1-TROYcd NF-kB luciferase reporter, 4 h; inhibition, % at 10 µM; 360,000 compounds, 0.98% hits; AID 1347056;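 active = compounds whose plate-normalised and pattern-corrected inhibition of the luciferase reporter signal at the single screening dose is 50% or more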
HIF-2a inh = HIF-2a inhibition. inhibition, % at 18.8 µM. 786-0 RCC cells HIF-2a reporter, luciferase luminescence, overnight. 360,000 compounds, 0.72% hits;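 active = inhibition of the luminescence signal of 40% or more relative to plate controls, in a single-dose primary screen at 18.75 µM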
aSyn UTR inh = MLPCN primary screen, SNCA 5' untranslated region; alpha-synuclein 5'UTR reporter, inhibitor activity; AID 1813; inhibition, % (tested at 7.5 µM); 300,000 compounds, 0.82% hits; in the data active = inhibition above about 60%; inconclusive = no clear call, values can overlap the other calls;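 note: H4 neuroglioblastoma cells stably carrying SNCA 5'UTR luciferase fusion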
TWEAK-Fn14 inh = inhibitors of TWEAK-Fn14 interaction signaling; inhibition, % at 10 µM; 360,000 compounds, 2% hits; TWEAK-stimulated Fn14 reporter cells, luciferase luminescence, 8 h; in the data active = inhibition above about 50%
HSP90 confirm = confirmation of HSP90 inhibitors; shares compounds with HSP90 refold inh; rabbit reticulocyte lysate, luciferase refolding luminescence, 3 h; inhibition, % at 5.9 µM; 2,300 compounds, 64% hits; in the data active = inhibition above about 18%
luciferase ctr = firefly luciferase inhibition, HSP90 counter-screen; shares compounds with HSP90 refold inh; 2,300 compounds, 48% hits; inhibition, % at 5.9 µM; AID 1847; purified native firefly luciferase, luminescence;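 active = inhibition above the mean inhibition of all tested sample wells plus 3 SD, cut at about 10% in these data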
Target sequence (P08659 whole entry, looked up): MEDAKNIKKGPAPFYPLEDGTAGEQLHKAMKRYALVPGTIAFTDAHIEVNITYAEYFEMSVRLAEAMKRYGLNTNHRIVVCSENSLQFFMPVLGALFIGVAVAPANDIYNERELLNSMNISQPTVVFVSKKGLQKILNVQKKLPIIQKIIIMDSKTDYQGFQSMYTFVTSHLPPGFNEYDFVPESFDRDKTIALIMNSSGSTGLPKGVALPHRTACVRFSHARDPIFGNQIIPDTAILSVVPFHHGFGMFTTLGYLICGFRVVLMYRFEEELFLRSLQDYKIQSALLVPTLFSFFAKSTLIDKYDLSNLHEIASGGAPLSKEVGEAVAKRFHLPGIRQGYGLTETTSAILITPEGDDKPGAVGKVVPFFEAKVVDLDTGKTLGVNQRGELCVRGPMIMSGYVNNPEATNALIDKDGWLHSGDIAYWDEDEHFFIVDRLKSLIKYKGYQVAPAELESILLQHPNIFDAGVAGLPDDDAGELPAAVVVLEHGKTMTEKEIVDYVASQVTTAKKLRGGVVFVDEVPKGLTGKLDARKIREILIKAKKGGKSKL
Of the large screens only hits and unclear results are named; the others gave an inactive call (follow-up assays come after a bar, where shown).

O=C(NCc1cccnc1)c1ccc(-c2ccc(Cl)cc2)o1	none
CNC(=S)N/N=C/c1ccc(-c2ccc(C(=O)O)cc2)o1	HSP90 refold inh 34 | HSP90 confirm 37 | luciferase ctr inactive
Cc1onc(-c2ccccc2Cl)c1C(=O)N1CCN(C(=O)c2ccco2)CC1	HSP90 refold inh 27 | HSP90 confirm inactive | luciferase ctr inactive
COc1ccc(CCNC(=O)c2ccccc2OCc2c(C)noc2C)cc1	none (no result: HSP90 refold inh, aSyn UTR inh)
CC(C)[C@H](CO)N(Cc1cccc(F)c1)c1nc(Nc2cccc(Cl)c2)c2ncn(C(C)C)c2n1	none (no result: HSP90 refold inh)
Cc1ccc(C(=O)Nc2ccc(C)c(S(=O)(=O)Nc3ccccc3Cl)c2)s1	none
CSc1ccc(CN2C(=O)C(F)(F)Oc3c(C(C)=O)cccc32)cc1	none (no result: HSP90 refold inh, aSyn UTR inh)
CC(C)(C)c1ccc(CC(=O)N2CCC2(C)C(=O)NCc2cccc3ccccc23)cc1 (stereo not drawn)	none (no result: HSP90 refold inh, aSyn UTR inh)
N#C/C(=C\c1ccc(-c2ccc(C(=O)O)cc2)o1)C(=O)Nc1ccc(F)cc1	none
CCn1c2c(c3cc(C(=O)O)ccc31)CCCC2=O	none
CCCC(=Nc1ccccc1OC)C1=C(O)CC(c2ccccc2)CC1=O (stereo not drawn)	none
COc1ccc(NC(=O)c2ccccc2F)cc1Cl	none
CC1=C(C(=O)N2CCCCCC2)CC(CC(=O)NCCc2ccccn2)C(=O)N1Cc1ccc(C(C)(C)C)cc1 (stereo not drawn)	none (no result: HSP90 refold inh, aSyn UTR inh)
CC(=O)Nc1cc2nn(-c3ccccc3)nc2cc1C	HSP90 refold inh 21 | HSP90 confirm 32 | luciferase ctr 21
O=C(O)c1cccc(S(=O)(=O)Nc2ccccc2Oc2ccccc2)c1	none (no result: HSP90 refold inh, aSyn UTR inh)
Cn1c(=O)n(-c2ccc(Cl)cc2)c(=O)c2c3c(sc21)COC(C)(C)C3	HSP90 refold inh 41 | HSP90 confirm inactive | luciferase ctr inactive
Cc1nn(C)cc1C(=O)Nc1ccc2c(c1)OCCO2	HSP90 refold inh 19, TWEAK-Fn14 inh 66 | HSP90 confirm 21 | luciferase ctr inactive
CCCc1ccc(-c2ccc(C(=O)O)cc2)nc1	HSP90 refold inh 50, TWEAK-Fn14 inh 78 | HSP90 confirm 56 | luciferase ctr 26
CN(C)c1ccc(/C=N/Nc2cccc(C(=O)O)c2)cc1	HSP90 refold inh 76, aSyn UTR inh 77 | HSP90 confirm 97 | luciferase ctr 94
CCCn1c(N)c(N(CCOC)C(=O)CSc2cc(C)c3ccccc3n2)c(=O)[nH]c1=O	none (no result: HSP90 refold inh, aSyn UTR inh)
COc1cc(/C=N/NS(=O)(=O)c2ccc(C)cc2)ccc1OCc1cccc(C(=O)O)c1	HSP90 refold inh 46, aSyn UTR inh 90 | HSP90 confirm inactive | luciferase ctr inactive
COc1cccc(Nc2nc(N)nc(C(F)(F)F)n2)c1	none
Cc1cc2occ(CC(=O)NCc3cccs3)c2cc1C(C)C	none
CCc1nnc(N/N=C/c2c(C)[nH]c3ccccc23)n1N	HSP90 refold inh 75 (no result: aSyn UTR inh) | HSP90 confirm inactive | luciferase ctr inactive
CCc1ccc2oc(-c3ccc(OC)cc3)cc(=Nc3cccc(C(=O)O)c3)c2c1	HSP90 refold inh 24, TROY NFkB inh 65, TWEAK-Fn14 inh 85 | HSP90 confirm inactive | luciferase ctr inactive
O=C(Nc1nc2ccccc2[nH]1)c1ccccc1OC(F)F	TRAIL sens C8 69, HSP90 refold inh 30, TWEAK-Fn14 inh 64 | HSP90 confirm 55 | luciferase ctr 45
COc1ccc(/C=C2\SC(=Nc3ccccc3)NC2=O)cc1	none (no result: TRAIL sens C8, TROY NFkB inh, HIF-2a inh, TWEAK-Fn14 inh)
Cc1nc(Nc2ccc(Cl)cc2Cl)sc1C(=O)Nc1ccccc1	none
Cc1ccc[n+](CC(=O)Nc2cc(C(F)(F)F)ccc2Cl)c1	none
O=C(O)c1ccc(/C=N/Nc2ccc(F)cc2F)cc1	HSP90 refold inh 46 | HSP90 confirm 78 | luciferase ctr 58
COc1ccc(NC(=O)N2CCCC(c3nc(-c4ccc(OC)cc4)no3)C2)cc1 (stereo not drawn)	HSP90 refold inh 21 | HSP90 confirm inactive | luciferase ctr inactive
COc1ccccc1/C=C/C=N/Nc1cccc(C(=O)O)c1	HSP90 refold inh 57 | HSP90 confirm 64 | luciferase ctr 49
CC1COc2ccccc2N1S(=O)(=O)c1ccc(Cl)cc1 (stereo not drawn)	none
C[C@H](NC(=O)[C@@H]1CCCN1C(=O)[C@@H]1CCCN1C(=O)c1cccs1)c1ccccc1	none (no result: HSP90 refold inh, aSyn UTR inh)
Cc1ccc(CSc2nnc(-c3ccccn3)n2Cc2cccs2)cc1	none (no result: HSP90 refold inh, aSyn UTR inh)
Fc1ccc(-n2nnc(-c3cnc4ccccc4c3)n2)cc1	TRAIL sens C8 61, HSP90 refold inh 19, TROY NFkB inh 73, aSyn UTR inh 94, TWEAK-Fn14 inh 94 | HSP90 confirm 81 | luciferase ctr 77
O=[N+]([O-])c1cc(S(=O)(=O)NCCCN2CCOCC2)ccc1Cl	none
COc1ccc(S(=O)(=O)N2CCN(C(=O)c3ccc([N+](=O)[O-])o3)CC2)cc1	none
CCCCc1nnc(NC(=O)CSc2nc(=O)cc(N)n2-c2cccc(C)c2)s1	HSP90 refold inh 33 | HSP90 confirm inactive | luciferase ctr inactive
C[C@@H]1COc2cc(N3CC[C@H](O)C3)ccc2S(=O)(=O)N1	none (no result: HSP90 refold inh, aSyn UTR inh)
CC1(C(=O)NS(=O)(=O)c2ccc3c(c2)CCO3)CCN1C(=O)COc1ccc(Cl)cc1 (stereo not drawn)	none (no result: HSP90 refold inh, aSyn UTR inh)
COc1ccc(-n2ncc3c(NCCN4CCOCC4)ncnc32)cc1	HSP90 refold inh 26, TROY NFkB inh 53, TWEAK-Fn14 inh 59 | HSP90 confirm 27 | luciferase ctr 19
COc1ccc(-n2ncc3c(NCCCN4CCOCC4)ncnc32)cc1	HSP90 refold inh 28, TROY NFkB inh 59, TWEAK-Fn14 inh 74 | HSP90 confirm 32 | luciferase ctr 32
CCCCCC(=O)N1C[C@H](O)[C@@H](n2cc(-c3ccc(F)cc3)nn2)C[C@@H]1c1ccc(OC)cc1	none (no result: HSP90 refold inh, aSyn UTR inh)
O=C(Nc1ccc(NC(=O)c2cccs2)cc1)c1ccccc1	none
Nc1ccc(-c2cnc(-c3ccc(N)cc3)nc2)cc1	TRAIL sens C8 73, HSP90 refold inh 21, TWEAK-Fn14 inh 67 | HSP90 confirm 26 | luciferase ctr 19
COc1cc(/C=N/NS(=O)(=O)c2ccc3ccccc3c2)ccc1OCc1ccc(C(=O)O)cc1	HSP90 refold inh 51, aSyn UTR inh 84 | HSP90 confirm inactive | luciferase ctr inactive
Cc1sc2ncnc(SCC(=O)c3ccc(O)cc3O)c2c1C	HSP90 refold inh 19 | HSP90 confirm inactive | luciferase ctr inactive
COc1ccc(/C=N/Nc2nc(C(=O)O)cs2)cc1	HSP90 refold inh 66 | HSP90 confirm 90 | luciferase ctr 74
